Assays:
Assay in all cases: DAPPL (digital affinity profiling via proximity ligation, sequencing); 10 mM Tris-HCl pH 7.5, 50 mM NaCl, 1 mM DTT, 4% glycerol, room temperature, 30 min; GST-TFs on glutathione beads, 16-mer random dsDNA library, 0.1% formaldehyde crosslink after washing; high values mean tight binding
[1] = target: T1, FLI1 (Homo sapiens, UniProt Q01543 1-452); settings: protein: recombinant; tags: N-terminal GST; dsDNA, one strand shown
T1 sequence: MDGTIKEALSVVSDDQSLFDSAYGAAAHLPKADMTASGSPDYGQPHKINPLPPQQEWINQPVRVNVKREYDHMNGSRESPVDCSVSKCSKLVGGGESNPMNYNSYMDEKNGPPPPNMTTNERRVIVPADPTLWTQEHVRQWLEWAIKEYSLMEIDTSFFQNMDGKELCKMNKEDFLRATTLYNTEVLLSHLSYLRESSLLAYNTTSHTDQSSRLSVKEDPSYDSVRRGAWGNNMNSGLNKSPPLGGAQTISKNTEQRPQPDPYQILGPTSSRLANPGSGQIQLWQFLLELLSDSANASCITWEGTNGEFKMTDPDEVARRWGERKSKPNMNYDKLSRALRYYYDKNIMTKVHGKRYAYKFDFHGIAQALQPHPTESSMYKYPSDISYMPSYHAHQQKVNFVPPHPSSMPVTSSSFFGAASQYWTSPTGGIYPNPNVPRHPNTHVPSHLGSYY
Outline: (§1)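 A tag-only sample was pooled with DNA-barcoded human transcription factors that had been expressed in yeast as GST fusions and captured on glutathione beads. The pools were incubated for 30 min at room temperature with 200 nmole of a random double-stranded 16-mer DNA library in Tris/NaCl/DTT/glycerol buffer, then washed, crosslinked with 0.1% formaldehyde, proximity-ligated (BsaI/T4 ligase, 1 h, 37 °C), PCR-amplified and sequenced on an Illumina NextSeq500. Binding signal is each hexamer's read frequency for a factor divided by its frequency for the tag-only sample.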

[2] = target: T2, ELK1 (Homo sapiens, UniProt P19419 1-428); settings: protein: recombinant; tags: N-terminal GST; dsDNA, one strand shown
T2 sequence: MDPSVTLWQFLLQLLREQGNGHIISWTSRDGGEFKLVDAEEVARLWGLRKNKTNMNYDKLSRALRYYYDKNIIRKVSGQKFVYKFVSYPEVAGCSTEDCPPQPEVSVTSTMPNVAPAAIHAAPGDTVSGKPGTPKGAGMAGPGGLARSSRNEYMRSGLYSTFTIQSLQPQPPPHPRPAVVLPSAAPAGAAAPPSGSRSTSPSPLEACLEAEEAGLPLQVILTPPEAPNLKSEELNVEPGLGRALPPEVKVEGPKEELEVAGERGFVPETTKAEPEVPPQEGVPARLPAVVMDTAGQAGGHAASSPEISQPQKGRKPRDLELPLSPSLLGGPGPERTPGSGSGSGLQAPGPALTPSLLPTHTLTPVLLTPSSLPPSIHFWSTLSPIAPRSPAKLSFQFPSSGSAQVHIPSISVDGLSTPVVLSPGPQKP
Outline: as §1

[3] = target: T3, GABPA (Homo sapiens, UniProt Q06546 1-454); settings: protein: recombinant; tags: N-terminal GST; dsDNA, one strand shown
T3 sequence: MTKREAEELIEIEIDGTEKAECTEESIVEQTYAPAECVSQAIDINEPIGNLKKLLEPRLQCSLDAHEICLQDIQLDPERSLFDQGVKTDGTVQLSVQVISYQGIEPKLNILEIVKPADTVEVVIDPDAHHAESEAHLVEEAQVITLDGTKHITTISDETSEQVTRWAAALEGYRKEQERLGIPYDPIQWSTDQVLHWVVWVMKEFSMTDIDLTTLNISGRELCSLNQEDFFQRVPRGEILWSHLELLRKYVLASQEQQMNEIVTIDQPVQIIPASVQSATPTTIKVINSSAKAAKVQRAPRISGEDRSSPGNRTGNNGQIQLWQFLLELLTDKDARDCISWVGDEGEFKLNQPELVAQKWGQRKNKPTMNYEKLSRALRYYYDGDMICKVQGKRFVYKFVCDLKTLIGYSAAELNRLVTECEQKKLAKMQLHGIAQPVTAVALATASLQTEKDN
Outline: as §1

[4] = target: T4, ERG (Homo sapiens, UniProt P11308 1-479); settings: protein: recombinant; tags: N-terminal GST; dsDNA, one strand shown
T4 sequence: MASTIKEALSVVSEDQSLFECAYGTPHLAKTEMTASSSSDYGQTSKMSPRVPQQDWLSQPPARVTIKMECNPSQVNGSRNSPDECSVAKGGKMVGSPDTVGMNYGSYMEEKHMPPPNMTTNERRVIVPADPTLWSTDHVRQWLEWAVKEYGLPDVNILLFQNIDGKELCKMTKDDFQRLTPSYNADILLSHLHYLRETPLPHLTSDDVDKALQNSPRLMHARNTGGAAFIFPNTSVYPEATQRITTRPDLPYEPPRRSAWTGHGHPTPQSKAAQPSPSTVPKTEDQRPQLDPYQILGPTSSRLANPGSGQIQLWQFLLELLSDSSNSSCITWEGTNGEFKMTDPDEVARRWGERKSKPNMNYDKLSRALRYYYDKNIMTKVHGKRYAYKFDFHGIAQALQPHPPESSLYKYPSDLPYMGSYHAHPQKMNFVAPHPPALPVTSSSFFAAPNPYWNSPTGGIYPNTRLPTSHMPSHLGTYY
Outline: as §1

[5] = target: ELF1 (Homo sapiens, UniProt P32519 1-619); settings: protein: recombinant; tags: N-terminal GST; dsDNA, one strand shown
Chain of ELF1 (P32519 whole entry): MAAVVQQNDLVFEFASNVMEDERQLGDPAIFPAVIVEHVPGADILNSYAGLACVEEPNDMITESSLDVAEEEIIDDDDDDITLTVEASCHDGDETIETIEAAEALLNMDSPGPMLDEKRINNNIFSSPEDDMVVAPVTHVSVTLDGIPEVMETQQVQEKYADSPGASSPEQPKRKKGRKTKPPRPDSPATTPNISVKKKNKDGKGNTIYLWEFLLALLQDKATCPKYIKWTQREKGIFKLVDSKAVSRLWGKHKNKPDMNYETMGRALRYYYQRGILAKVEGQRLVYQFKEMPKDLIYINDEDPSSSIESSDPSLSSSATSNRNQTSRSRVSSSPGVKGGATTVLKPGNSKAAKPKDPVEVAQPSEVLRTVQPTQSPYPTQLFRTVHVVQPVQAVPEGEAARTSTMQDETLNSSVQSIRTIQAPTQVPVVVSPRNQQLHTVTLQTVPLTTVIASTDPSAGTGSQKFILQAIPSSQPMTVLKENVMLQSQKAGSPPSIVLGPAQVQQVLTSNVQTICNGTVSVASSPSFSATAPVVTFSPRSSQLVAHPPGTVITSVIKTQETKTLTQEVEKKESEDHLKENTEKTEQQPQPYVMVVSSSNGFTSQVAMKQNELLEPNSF
Outline: as §1

[6] = target: T5, EHF (Homo sapiens, UniProt Q9NZC4 1-300); settings: protein: recombinant; tags: N-terminal GST; dsDNA, one strand shown
T5 sequence: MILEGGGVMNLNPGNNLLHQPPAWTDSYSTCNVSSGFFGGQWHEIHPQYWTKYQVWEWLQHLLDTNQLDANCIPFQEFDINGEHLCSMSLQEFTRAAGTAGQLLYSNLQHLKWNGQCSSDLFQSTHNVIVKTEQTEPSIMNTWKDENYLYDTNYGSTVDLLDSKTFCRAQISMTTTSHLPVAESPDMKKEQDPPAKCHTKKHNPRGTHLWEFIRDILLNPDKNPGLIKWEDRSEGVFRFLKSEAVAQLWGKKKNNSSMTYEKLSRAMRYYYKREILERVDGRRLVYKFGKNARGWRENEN
Outline: as §1

[7] = target: SPI1 (Homo sapiens, UniProt P17947 1-270); settings: protein: recombinant; tags: N-terminal GST; dsDNA, one strand shown
Outline: as §1

[8] = target: SPIB (Homo sapiens, UniProt Q01892 1-262); settings: protein: recombinant; tags: N-terminal GST; dsDNA, one strand shown
Chain of SPIB (Q01892 whole entry): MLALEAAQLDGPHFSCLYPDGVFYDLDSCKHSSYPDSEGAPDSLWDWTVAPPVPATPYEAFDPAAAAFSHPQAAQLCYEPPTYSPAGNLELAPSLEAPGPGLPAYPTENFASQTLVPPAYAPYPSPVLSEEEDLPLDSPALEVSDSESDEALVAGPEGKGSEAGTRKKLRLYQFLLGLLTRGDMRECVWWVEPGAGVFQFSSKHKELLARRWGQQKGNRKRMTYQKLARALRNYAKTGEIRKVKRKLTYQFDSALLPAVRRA
Outline: as §1

[9] = target: T6, ELK3 (Homo sapiens, UniProt P41970 1-407); settings: protein: recombinant; tags: N-terminal GST; dsDNA, one strand shown
T6 sequence: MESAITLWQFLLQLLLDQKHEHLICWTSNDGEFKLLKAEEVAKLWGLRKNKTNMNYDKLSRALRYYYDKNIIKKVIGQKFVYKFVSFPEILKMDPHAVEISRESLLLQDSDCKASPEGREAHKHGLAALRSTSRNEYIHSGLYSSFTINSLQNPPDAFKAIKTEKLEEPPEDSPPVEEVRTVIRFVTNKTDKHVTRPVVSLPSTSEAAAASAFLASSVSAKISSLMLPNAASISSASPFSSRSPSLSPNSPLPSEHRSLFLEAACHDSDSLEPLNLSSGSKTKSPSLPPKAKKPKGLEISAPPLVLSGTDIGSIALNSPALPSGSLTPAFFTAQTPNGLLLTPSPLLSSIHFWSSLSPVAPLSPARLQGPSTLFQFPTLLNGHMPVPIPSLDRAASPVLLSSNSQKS
Outline: as §1

[10] = target: T7, FEV (Homo sapiens, UniProt Q99581 1-238); settings: protein: recombinant; tags: N-terminal GST; dsDNA, one strand shown
T7 sequence: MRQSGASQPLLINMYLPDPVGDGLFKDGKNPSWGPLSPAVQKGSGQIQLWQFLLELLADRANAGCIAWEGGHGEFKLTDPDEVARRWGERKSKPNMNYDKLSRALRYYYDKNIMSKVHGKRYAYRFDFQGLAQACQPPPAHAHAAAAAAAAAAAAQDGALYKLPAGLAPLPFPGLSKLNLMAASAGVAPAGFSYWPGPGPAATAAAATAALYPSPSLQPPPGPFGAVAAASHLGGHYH
Outline: as §1

[11] = target: ETV5 (Homo sapiens, UniProt P41161 1-510); settings: protein: recombinant; tags: N-terminal GST; dsDNA, one strand shown
Chain of ETV5 (P41161 whole entry): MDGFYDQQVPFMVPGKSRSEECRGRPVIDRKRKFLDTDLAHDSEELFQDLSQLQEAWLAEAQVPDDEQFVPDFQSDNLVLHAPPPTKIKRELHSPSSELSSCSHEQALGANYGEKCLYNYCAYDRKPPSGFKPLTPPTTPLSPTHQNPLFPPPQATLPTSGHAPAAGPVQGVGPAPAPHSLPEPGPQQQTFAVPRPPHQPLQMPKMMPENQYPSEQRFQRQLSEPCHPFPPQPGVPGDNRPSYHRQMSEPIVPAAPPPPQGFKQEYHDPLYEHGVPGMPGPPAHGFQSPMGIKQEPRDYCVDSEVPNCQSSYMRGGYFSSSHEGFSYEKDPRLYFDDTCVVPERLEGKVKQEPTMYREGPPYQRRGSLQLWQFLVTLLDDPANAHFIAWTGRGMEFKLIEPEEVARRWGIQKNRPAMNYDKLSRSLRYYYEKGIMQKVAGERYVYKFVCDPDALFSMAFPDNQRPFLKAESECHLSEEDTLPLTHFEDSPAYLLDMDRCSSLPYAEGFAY
Outline: as §1

[12] = target: HSF1 (Homo sapiens, UniProt Q00613 1-529); settings: protein: recombinant; tags: N-terminal GST; chain copies: 3; dsDNA, one strand shown
Chain of HSF1 (Q00613 whole entry): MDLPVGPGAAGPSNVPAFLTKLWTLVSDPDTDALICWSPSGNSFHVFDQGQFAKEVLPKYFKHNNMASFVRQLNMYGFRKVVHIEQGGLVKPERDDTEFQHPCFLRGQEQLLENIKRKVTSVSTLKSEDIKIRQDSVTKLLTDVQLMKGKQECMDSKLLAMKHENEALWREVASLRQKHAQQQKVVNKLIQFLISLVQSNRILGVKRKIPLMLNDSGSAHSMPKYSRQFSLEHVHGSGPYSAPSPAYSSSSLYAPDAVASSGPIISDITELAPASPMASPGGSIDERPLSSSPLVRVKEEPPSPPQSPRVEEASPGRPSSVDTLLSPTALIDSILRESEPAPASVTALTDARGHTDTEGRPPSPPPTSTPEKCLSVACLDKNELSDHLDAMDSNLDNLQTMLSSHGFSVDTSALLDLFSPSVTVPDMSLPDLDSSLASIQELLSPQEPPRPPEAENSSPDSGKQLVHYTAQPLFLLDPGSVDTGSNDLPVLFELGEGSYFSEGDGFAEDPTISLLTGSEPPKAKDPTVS
Outline: as §1

[13] = target: T8, SPIC (Homo sapiens, UniProt Q8N5J4 1-248); settings: protein: recombinant; tags: N-terminal GST; dsDNA, one strand shown
T8 sequence: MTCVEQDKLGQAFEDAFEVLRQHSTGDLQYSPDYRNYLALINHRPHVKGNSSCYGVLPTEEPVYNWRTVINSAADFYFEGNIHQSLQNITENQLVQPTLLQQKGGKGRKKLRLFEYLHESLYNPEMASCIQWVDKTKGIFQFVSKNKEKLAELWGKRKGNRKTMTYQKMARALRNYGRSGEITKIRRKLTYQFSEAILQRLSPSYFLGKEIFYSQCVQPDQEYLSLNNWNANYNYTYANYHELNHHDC
Outline: as §1

[14] = target: ELF4 (Homo sapiens, UniProt Q99607 1-663); settings: protein: recombinant; tags: N-terminal GST; dsDNA, one strand shown
Chain of ELF4 (Q99607 whole entry): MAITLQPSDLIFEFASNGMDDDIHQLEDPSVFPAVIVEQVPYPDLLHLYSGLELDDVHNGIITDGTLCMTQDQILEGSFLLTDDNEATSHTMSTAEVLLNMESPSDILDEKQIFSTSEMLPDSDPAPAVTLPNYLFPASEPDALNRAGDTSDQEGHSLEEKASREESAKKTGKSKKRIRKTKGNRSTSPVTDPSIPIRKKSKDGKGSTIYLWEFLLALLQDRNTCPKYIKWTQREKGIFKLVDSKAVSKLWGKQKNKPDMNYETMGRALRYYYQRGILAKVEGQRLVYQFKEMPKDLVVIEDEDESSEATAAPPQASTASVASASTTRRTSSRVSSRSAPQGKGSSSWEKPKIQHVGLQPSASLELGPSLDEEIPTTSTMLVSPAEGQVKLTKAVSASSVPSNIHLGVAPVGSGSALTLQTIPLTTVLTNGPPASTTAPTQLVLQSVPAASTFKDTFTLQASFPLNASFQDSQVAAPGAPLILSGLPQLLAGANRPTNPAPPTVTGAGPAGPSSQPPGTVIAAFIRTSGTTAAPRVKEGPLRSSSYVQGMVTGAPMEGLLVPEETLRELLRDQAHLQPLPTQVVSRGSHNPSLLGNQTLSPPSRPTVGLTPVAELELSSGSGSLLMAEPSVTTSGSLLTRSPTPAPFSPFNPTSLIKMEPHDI
Outline: as §1

[15] = target: T9, ELK4 (Homo sapiens, UniProt P28324-2 1-405); settings: protein: recombinant; tags: N-terminal GST; dsDNA, one strand shown
T9 sequence: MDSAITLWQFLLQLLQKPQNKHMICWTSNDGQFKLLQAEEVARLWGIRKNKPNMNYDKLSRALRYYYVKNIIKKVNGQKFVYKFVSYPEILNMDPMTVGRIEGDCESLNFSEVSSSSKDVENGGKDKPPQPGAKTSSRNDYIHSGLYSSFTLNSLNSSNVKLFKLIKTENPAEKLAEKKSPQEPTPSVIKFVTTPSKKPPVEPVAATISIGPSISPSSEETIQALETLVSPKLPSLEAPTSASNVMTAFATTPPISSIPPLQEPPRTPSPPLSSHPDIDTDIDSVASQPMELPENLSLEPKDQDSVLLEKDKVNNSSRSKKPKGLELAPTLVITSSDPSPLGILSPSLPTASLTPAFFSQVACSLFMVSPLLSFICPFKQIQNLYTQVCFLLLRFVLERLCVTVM
Outline: as §1

[16] = target: T10, ETV2 (Homo sapiens, UniProt O00321 1-342); settings: protein: recombinant; tags: N-terminal GST; dsDNA, one strand shown
T10 sequence: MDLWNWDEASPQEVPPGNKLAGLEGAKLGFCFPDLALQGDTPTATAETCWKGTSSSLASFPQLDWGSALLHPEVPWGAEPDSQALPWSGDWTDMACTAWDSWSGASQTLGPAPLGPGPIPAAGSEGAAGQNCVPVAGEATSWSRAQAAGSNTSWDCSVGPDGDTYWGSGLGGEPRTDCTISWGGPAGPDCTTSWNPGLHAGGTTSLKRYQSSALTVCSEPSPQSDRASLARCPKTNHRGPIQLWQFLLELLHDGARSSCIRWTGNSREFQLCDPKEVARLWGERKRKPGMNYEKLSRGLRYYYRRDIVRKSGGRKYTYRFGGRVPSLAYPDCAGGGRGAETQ
Outline: as §1

[17] = target: T11, ELF3 (Homo sapiens, UniProt P78545 1-371); settings: protein: recombinant; tags: N-terminal GST; dsDNA, one strand shown
T11 sequence: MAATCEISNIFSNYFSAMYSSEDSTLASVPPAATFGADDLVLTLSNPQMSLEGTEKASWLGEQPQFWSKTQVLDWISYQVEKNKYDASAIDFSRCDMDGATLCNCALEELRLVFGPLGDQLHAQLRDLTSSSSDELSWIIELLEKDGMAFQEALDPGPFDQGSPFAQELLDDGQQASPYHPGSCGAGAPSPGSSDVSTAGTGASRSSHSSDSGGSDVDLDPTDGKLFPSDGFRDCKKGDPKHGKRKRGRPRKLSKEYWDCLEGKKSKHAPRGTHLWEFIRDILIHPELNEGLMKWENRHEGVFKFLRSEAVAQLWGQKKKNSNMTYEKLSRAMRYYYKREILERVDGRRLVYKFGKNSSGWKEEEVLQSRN
Outline: as §1

[18] = target: CRX (Homo sapiens, UniProt O43186 1-299); settings: protein: recombinant; tags: N-terminal GST; dsDNA, one strand shown
Chain of CRX (O43186 whole entry): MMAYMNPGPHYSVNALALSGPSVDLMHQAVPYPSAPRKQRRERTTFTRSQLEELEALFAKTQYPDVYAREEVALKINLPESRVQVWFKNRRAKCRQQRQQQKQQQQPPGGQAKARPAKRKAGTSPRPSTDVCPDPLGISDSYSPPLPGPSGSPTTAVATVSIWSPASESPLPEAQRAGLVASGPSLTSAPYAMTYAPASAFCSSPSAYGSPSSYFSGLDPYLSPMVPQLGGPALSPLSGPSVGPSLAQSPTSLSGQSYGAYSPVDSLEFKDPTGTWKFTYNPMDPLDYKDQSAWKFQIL
Outline: as §1

[19] = target: ETV1 (Homo sapiens, UniProt P50549 1-477); settings: protein: recombinant; tags: N-terminal GST; dsDNA, one strand shown
Chain of ETV1 (P50549 whole entry): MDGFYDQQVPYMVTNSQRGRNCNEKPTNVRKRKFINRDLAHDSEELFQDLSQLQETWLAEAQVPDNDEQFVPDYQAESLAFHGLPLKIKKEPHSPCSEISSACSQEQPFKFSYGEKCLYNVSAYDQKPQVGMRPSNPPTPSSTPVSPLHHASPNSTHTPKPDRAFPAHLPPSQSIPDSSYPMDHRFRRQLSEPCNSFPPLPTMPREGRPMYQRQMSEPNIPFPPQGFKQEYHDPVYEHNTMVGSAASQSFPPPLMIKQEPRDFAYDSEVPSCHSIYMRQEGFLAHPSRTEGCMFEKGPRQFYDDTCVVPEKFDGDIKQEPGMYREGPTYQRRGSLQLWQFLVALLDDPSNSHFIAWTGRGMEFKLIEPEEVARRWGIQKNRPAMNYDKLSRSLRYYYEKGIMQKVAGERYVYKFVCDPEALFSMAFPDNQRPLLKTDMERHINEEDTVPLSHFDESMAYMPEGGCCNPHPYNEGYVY
Outline: as §1

**Q.** Which results are given for TCTTAC?
**A.** binding signal [1]: 1.29 fold enrichment (6-mer frequency, TF over GST control); binding signal [2]: 1.36 fold enrichment (6-mer frequency, TF over GST control); binding signal [3]: 1.33 fold enrichment (6-mer frequency, TF over GST control); binding signal [4]: 1.23 fold enrichment (6-mer frequency, TF over GST control); binding signal [5]: 1.32 fold enrichment (6-mer frequency, TF over GST control); binding signal [6]: 1.2 fold enrichment (6-mer frequency, TF over GST control); binding signal [7]: 1.26 fold enrichment (6-mer frequency, TF over GST control); binding signal [8]: 1.26 fold enrichment (6-mer frequency, TF over GST control); binding signal [9]: 1.3 fold enrichment (6-mer frequency, TF over GST control); binding signal [10]: 1.23 fold enrichment (6-mer frequency, TF over GST control); binding signal [11]: 1.28 fold enrichment (6-mer frequency, TF over GST control); binding signal [12]: 1.23 fold enrichment (6-mer frequency, TF over GST control); binding signal [13]: 1.29 fold enrichment (6-mer frequency, TF over GST control); binding signal [14]: 1.27 fold enrichment (6-mer frequency, TF over GST control); binding signal [15]: 1.34 fold enrichment (6-mer frequency, TF over GST control); binding signal [16]: 1.39 fold enrichment (6-mer frequency, TF over GST control); binding signal [17]: 1.13 fold enrichment (6-mer frequency, TF over GST control); binding signal [18]: 1.7 fold enrichment (6-mer frequency, TF over GST control); binding signal [19]: 1.32 fold enrichment (6-mer frequency, TF over GST control)
